From PubChem BioAssay (Tox21)
Inconclusive results are not listed. A number with no mark means an inactive call. The source made the active and inactive calls. Calls come from the whole dose curve; as a rule, active = well fitted cell-killing curve with a large enough effect in the repeat runs; inconclusive = weak or mixed curves, or effect the other way; inactive = flat fitted curve, though single readings scatter.

Assay: cAMP Responsive Elements (CRE) small molecule antagonists, cell-based qHTS assay: qHTS cell viability counter screen (AID 2060913); note: nearly all actives have a fitted effect of over 40% in size
Details: CRE-bla HEK293T viability, CellTiter-Glo luminescence, 5 h; series mostly up to 92.4 µM; viability change, negative = cytotoxic: at the top concentration
In short: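 Cytotoxicity counter screen multiplexed with the CRE-bla antagonist read: HEK293T cells in DMEM with dialyzed FBS and 25 mM HEPES were treated 3 hrs under 0.25 uM final NKH477, then viability measured by CellTiter-Glo luminescence.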
% is set by controls: 0 for no effect and ±100 for the full control effect; potency is the fitted concentration of half-maximal effect.

Row | SMILES | viability change, negative = cytotoxic | Potency
1 | COc1ccc(C(C)=O)cc1 | 2% | 
2 | CN(C)C(=O)COC(=O)Cc1ccc(OC(=O)c2ccc(N=C(N)N)cc2)cc1 | 0% [at 42.5 µM] | 
3 | CCn1cc(C(=O)O)c(=O)c2cnc(N3CCCC3)nc21 | 3.75% [at 8.39 µM] | 
4 | Brc1ccc(Br)c(Br)c1 |  | inactive
5 | CCCCCCCCCOC(C)=O | 2.76% | 
6 | CC[C@@]1(c2ccccc2)NC(=O)N(C)C1=O | 4.51% [at 42.5 µM] | 
7 | CO[C@@]1(NC(=O)Cc2cccs2)C(=O)N2C(C(=O)O)=C(COC(N)=O)CS[C@@H]21 | -0.205% [at 42.5 µM] | 
8 | C1CCN(CN2CCCCC2)CC1 | -0.953% | 
9 | c1cc2c3c(c1)ccc1cccc(c13)C2 | -3.49% | 
10 | CC1=NN(c2ccc(S(=O)(=O)O)cc2)C(=O)C1 | 0.647% | 
11 | S=C([S-])NCCNC(=S)[S-].[Mn+2] | 5.63% | 
12 | c1coc(CNc2ncnc3nc[nH]c23)c1 | -10.9% | 
13 | CCCCCCCCCCCCc1ccc(O)cc1 |  | 61.1 µM (active)
14 | O=C1c2cccc(O)c2C(=O)c2c(O)cccc21 |  | inactive
15 | O=C(O)c1cccc(N(Cc2cccnc2)c2ccc(OC(F)F)c(OC(F)F)c2)c1 | -0.773% | 
16 | CCOc1ccc(Cc2nccc3cc(OCC)c(OCC)cc23)cc1OCC | -14.5% [at 42.5 µM] | 
17 | COC(=O)CC(C(C)=O)C(=O)OC (stereo not drawn) | -8.22% | 
18 | CC(CO)Oc1ccccc1 (stereo not drawn) | 10.2% | 
19 | Cc1cc2c(cc1CC(=O)c1sccc1S(=O)(=O)Nc1onc(C)c1Cl)OCO2 | -0.721% [at 42.5 µM] | 
20 | CCN(CC)CCOc1ccccc1C(=O)CCc1ccccc1 | -0.57% [at 42.5 µM] | 

Row | SMILES | viability change, negative = cytotoxic | Potency
21 | CNC(C)=O | 5.11% | 
22 | CCO[Si](CC(C)C)(OCC)OCC | -2.7% | 
23 | CCC(CO)(CO)[N+](=O)[O-] | 1.96% | 
24 | C=C[Si](OC)(OC)OC | -8.09% | 
25 | C1CCOC1 | -1.2% | 
26 | C=C(C)C(=O)OCC1CCCO1 (stereo not drawn) | 3.56% | 
27 | Nc1cc(=O)[nH]c(N)n1 | 8.59% [at 42.5 µM] | 
28 | CN(C)C(C)(C)CO | 6.89% | 
29 | O=C1c2ccccc2C(=O)c2c(O)c(O)cc(O)c21 | -13.1% | 
30 | CC(C)c1ccc(C#N)cc1 | 4.82% | 
31 | O=C1NC(=O)c2cccc3cccc1c23 | 0.917% | 
32 | COc1c(C)c2c(c(O)c1C/C=C(\C)CCC(=O)OCCN1CCOCC1)C(=O)OC2 | 11.6% [at 42.5 µM] | 
33 | Nc1ccc(/C=C/c2ccc(N)cc2S(=O)(=O)O)c(S(=O)(=O)O)c1 | 3.88% [at 0.349 µM] | 
34 | C=CC(=O)OCCOCCOCC | -2.17% | 
35 | CCCCCCCCCCCCCCCCC(=O)O | -6.62% [at 42.5 µM] | 
36 | CCCCCC[C@@H](O)C/C=C\CCCCCCCC(=O)OCC(O)CO (stereo partly drawn) | 1.3% | 
37 | O=Cc1cc(O)ccc1Br | -12.3% | 
38 | CCCCCCC(O)CCCCCCCCCCC(=O)OC (stereo not drawn) | 0.154% | 
39 | C[C@@H]1O[C@@H](O[C@@H]2[C@@H](O)[C@H](OCCc3ccc(O)c(O)c3)O[C@H](CO[C@@H]3O[C@H](CO)[C@@H](O)[C@H](O)[C@H]3O)[C@H]2OC(=O)/C=C/c2ccc(O)c(O)c2)[C@H](O)[C@H](O)[C@H]1O | 11.4% | 

Assay: cAMP Responsive Elements (CRE) small molecule agonists, cell-based qHTS assay: qHTS cell viability counter screen (AID 2060914); note: nearly all actives have a fitted effect of over 50% in size
Details: CRE-bla HEK293T viability, CellTiter-Glo luminescence, 5 h; series mostly up to 92.4 µM; activity change, negative = cytotoxicity: at the top concentration
In short: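 In the same wells as the reporter read, viability of CRE-bla HEK 293T cells was quantified by CellTiter-Glo luminescence after a 3 h compound exposure.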

Row | SMILES | activity change, negative = cytotoxicity | Potency
40 | COc1ccc(C(C)=O)cc1 | 5.14% | 
41 | CN(C)C(=O)COC(=O)Cc1ccc(OC(=O)c2ccc(N=C(N)N)cc2)cc1 | 8.44% [at 42.5 µM] | 
42 | CCn1cc(C(=O)O)c(=O)c2cnc(N3CCCC3)nc21 | -22.5% [at 8.39 µM] | 
43 | Brc1ccc(Br)c(Br)c1 |  | inactive
44 | CCCCCCCCCOC(C)=O | 3.79% | 
45 | CC[C@@]1(c2ccccc2)NC(=O)N(C)C1=O | 20.4% [at 42.5 µM] | 
46 | CO[C@@]1(NC(=O)Cc2cccs2)C(=O)N2C(C(=O)O)=C(COC(N)=O)CS[C@@H]21 | -6.27% [at 42.5 µM] | 
47 | C1CCN(CN2CCCCC2)CC1 | 0.294% | 
48 | c1cc2c3c(c1)ccc1cccc(c13)C2 | -19.1% | 
49 | CC1=NN(c2ccc(S(=O)(=O)O)cc2)C(=O)C1 | -1.57% | 
50 | S=C([S-])NCCNC(=S)[S-].[Mn+2] | 17.3% | 
51 | c1coc(CNc2ncnc3nc[nH]c23)c1 | -10.9% | 
52 | CCCCCCCCCCCCc1ccc(O)cc1 |  | 61.1 µM (active)
53 | O=C1c2cccc(O)c2C(=O)c2c(O)cccc21 |  | inactive
54 | O=C(O)c1cccc(N(Cc2cccnc2)c2ccc(OC(F)F)c(OC(F)F)c2)c1 | -4.35% | 
55 | CCOc1ccc(Cc2nccc3cc(OCC)c(OCC)cc23)cc1OCC | -14.4% [at 42.5 µM] | 
56 | COC(=O)CC(C(C)=O)C(=O)OC (stereo not drawn) | 4.7% | 
57 | CC(CO)Oc1ccccc1 (stereo not drawn) | -27.5% | 
58 | Cc1cc2c(cc1CC(=O)c1sccc1S(=O)(=O)Nc1onc(C)c1Cl)OCO2 | -0.764% [at 42.5 µM] | 
59 | CCN(CC)CCOc1ccccc1C(=O)CCc1ccccc1 | 0.016% [at 42.5 µM] | 

Row | SMILES | activity change, negative = cytotoxicity | Potency
60 | CNC(C)=O | 12.2% | 
61 | CCO[Si](CC(C)C)(OCC)OCC | 0.0695% | 
62 | CCC(CO)(CO)[N+](=O)[O-] | -2.71% | 
63 | C=C[Si](OC)(OC)OC | 0.79% | 
64 | C1CCOC1 | -0.0768% | 
65 | C=C(C)C(=O)OCC1CCCO1 (stereo not drawn) | 1.56% | 
66 | Nc1cc(=O)[nH]c(N)n1 | -4.19% [at 42.5 µM] | 
67 | CN(C)C(C)(C)CO | 5.03% | 
68 | O=C1c2ccccc2C(=O)c2c(O)c(O)cc(O)c21 | 16.3% | 
69 | CC(C)c1ccc(C#N)cc1 | -5.22% | 
70 | O=C1NC(=O)c2cccc3cccc1c23 | 0.528% | 
71 | COc1c(C)c2c(c(O)c1C/C=C(\C)CCC(=O)OCCN1CCOCC1)C(=O)OC2 | -21.1% [at 42.5 µM] | 
72 | Nc1ccc(/C=C/c2ccc(N)cc2S(=O)(=O)O)c(S(=O)(=O)O)c1 | 6.77% [at 0.349 µM] | 
73 | C=CC(=O)OCCOCCOCC | 3.07% | 
74 | CCCCCCCCCCCCCCCCC(=O)O | 15.9% [at 42.5 µM] | 
75 | CCCCCC[C@@H](O)C/C=C\CCCCCCCC(=O)OCC(O)CO (stereo partly drawn) | 3.35% | 
76 | O=Cc1cc(O)ccc1Br | -0.0241% | 
77 | CCCCCCC(O)CCCCCCCCCCC(=O)OC (stereo not drawn) | 4.35% | 
78 | C[C@@H]1O[C@@H](O[C@@H]2[C@@H](O)[C@H](OCCc3ccc(O)c(O)c3)O[C@H](CO[C@@H]3O[C@H](CO)[C@@H](O)[C@H](O)[C@H]3O)[C@H]2OC(=O)/C=C/c2ccc(O)c(O)c2)[C@H](O)[C@H](O)[C@H]1O | 8.64% | 
